An excerpt weighted towards active compounds, which were near 2.4% of everything screened.
D2 ag-1 – HTS Assay for Allosteric Agonists of the Human D2 Dopamine Receptor: Primary Screen for Agonists; D(2) dopamine receptor (Homo sapiens), P14416; HEK293 T-REx D2 cells, calcium flux agonist mode; activation, % at 2 µM; 340,000 compounds, 0.53% hits;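 active means activation over 3 SD above normal in the single-dose calcium agonist read, cut at about 30% in these data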; further: 0% is about no effect
Target sequence (P14416 whole entry, looked up): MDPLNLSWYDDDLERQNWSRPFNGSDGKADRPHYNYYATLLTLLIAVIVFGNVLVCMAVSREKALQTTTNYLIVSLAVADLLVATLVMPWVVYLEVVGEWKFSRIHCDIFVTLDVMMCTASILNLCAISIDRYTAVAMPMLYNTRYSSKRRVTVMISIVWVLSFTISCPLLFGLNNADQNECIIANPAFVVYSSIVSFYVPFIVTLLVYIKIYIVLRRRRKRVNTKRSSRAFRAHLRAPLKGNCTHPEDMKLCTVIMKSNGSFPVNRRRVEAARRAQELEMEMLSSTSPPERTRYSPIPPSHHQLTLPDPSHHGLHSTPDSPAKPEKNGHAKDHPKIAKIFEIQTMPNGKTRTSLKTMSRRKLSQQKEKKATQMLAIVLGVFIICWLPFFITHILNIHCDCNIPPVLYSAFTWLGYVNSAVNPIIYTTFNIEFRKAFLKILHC
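Calcium-flux readout, 1 cycle/sec over 180 s following compound pin transfer, in inducible HEK293 Trex D2 cells (force-coupled); dopamine controls included. Positive calcium responses during this window marked compounds as potential agonists.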
D2 antag – HTS Assay for Allosteric Antagonists of the Human D2 Dopamine Receptor: Primary Screen for Antagonists | D(2) dopamine receptor (Homo sapiens), P14416 | HEK293 TREx D2 cells, calcium flux, dopamine EC80 | inhibition, % at 10 µM | 340,000 compounds, 2% hits; in the data active means inhibition above about 30%; inactive means below that, where a call was filed; further: 0% is about no effect
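Dopamine at EC80 is the agonist stimulus; test compounds precede it by 180 s. Calcium flux read kinetically in a force-coupled, inducible HEK293 T-REx D2 cell line.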
D2 PAM-1 – HTS Assay for Positive Allosteric Modulators of the Human D2 Dopamine Receptor: Primary Screen for Potentiators; D(2) dopamine receptor (Homo sapiens), P14416; HEK293 T-REx D2, calcium flux, EC20 dopamine potentiation; potentiation, % at 10 µM; 340,000 compounds, 0.34% hits; AID 485347, 2010;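 active means potentiation over 3 SD above the plate norm, cut at about 30% in these data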; further: 0% is about no effect
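Calcium flux readout, no-wash dye, 1 read/s. Inducible HEK293 Trex D2 line, overnight 30 C. Compound alone 180 s (agonist flags), then EC20 dopamine, another 180 s to score potentiation.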
D2 PAM-2 – Beta-Arrestin HTS for Positive Allosteric Modulators of the Human D2 Dopamine Receptor: Potentiators; potentiation, % (test concentration not listed); AID 624464, 2012; 360,000 compounds, 0.23% hits; DiscoveRx D2 beta-arrestin cells, luminescence, 90 min; 100% = 57 uM dopamine signal; D(2) dopamine receptor (Homo sapiens), P14416; in the data active means potentiation above about 50%
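D2 cells co-treated with compound plus 50 nM dopamine (EC20) for 90 min at 37 deg C to detect potentiation. Beta-arrestin recruitment was read as enzyme-fragment luminescence after 1 h at ambient temperature. Full response was set by 57 uM dopamine.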
D2 ag-2 – Beta-Arrestin HTS for Positive Allosteric Modulators of the Human D2 Dopamine Receptor: Agonists; DiscoveRx PathHunter D2 beta-arrestin, luminescence, 90 min; 100% = 57 uM dopamine signal; 360,000 compounds, 0.084% hits; activation, % (no concentration beside the values); D(2) dopamine receptor (Homo sapiens), P14416; AID 624465, 2012; in the data active means activation above about 40%
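DiscoveRx PathHunter D2 beta-arrestin cells (2,100/well) attached overnight, then compound-stimulated 90 min at 37 C in HBSS/10 mM HEPES/0.1% Tween-20 buffer; beta-galactosidase complementation read by luminescence after 1 h at ambient temperature. Dopamine 57 uM final (EC100) as control.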
* = called active by the depositor.

For CCOc1ccc(CNC(=O)c2ccc3c(c2)N(CC)CCS3)cc1 the results were D2 ag-1 1.0, D2 antag 60.9*, D2 PAM-1 -17.3, D2 PAM-2 -9.5 and D2 ag-2 0.9.
COc1ccc2ccccc2c1/C=N/NC(=O)c1nnn(-c2nonc2N)c1CN(C)C was read as D2 ag-1 -0.8, D2 antag -3.1, D2 PAM-1 13.2, D2 PAM-2 -6.7 and D2 ag-2 1.3.
Screening CCCC(=O)N(CCN(C(=O)CCC)c1ccccc1)c1ccccc1 returned D2 ag-1 0.9, D2 antag -9.0, D2 PAM-1 31.2*, D2 PAM-2 -8.6 and D2 ag-2 -0.5.
For COc1ccc2nc(SCC(=O)N3CCNC3=O)[nH]c2c1 the results were D2 ag-1 0.5, D2 antag 43.9*, D2 PAM-1 6.4, D2 PAM-2 -5.9 and D2 ag-2 -1.7.
Cc1cc(Cl)ccc1OCC(=O)NCCCn1ccnc1 was read as D2 ag-1 -0.5, D2 antag 5.0, D2 PAM-1 -11.5, D2 PAM-2 -22.6 and D2 ag-2 0.3.
For C[C@H]1CCC[C@]2(O[C@@H](CCO)C[C@H](O)[C@H]2O)O1 the results were D2 ag-1 0.3, D2 antag 30.6*, D2 PAM-1 -4.2, D2 PAM-2 -2.3 and D2 ag-2 -3.5.
O=C(CSc1nccn1-c1cccc(Cl)c1)Nc1cccc2ccccc12 was read as D2 ag-1 0.9 and D2 PAM-1 -4.5.
O=C(NCCc1ccccc1)c1ccc(CS(=O)(=O)c2ccc(Br)cc2)o1 was read as D2 ag-1 -0.2, D2 antag -8.2, D2 PAM-1 -1.4, D2 PAM-2 -15.2 and D2 ag-2 -3.2.
`Cc1cc(OCCN2CCCCCC2)ccc1[N+](=O)[O-]` gave D2 ag-1 0.2, D2 antag 33.9*, D2 PAM-1 -12.3, D2 PAM-2 -9.8 and D2 ag-2 -4.8.
For Cc1oc2ncn(CC(C)C)c(=O)c2c1C(=O)NCCCN1CCC(C)CC1 the results were D2 ag-1 -0.4 and D2 PAM-1 -16.0.
Screening CCN1CCN(C(=O)c2ccc(Sc3ccccc3Cl)c([N+](=O)[O-])c2)CC1 returned D2 ag-1 1.4, D2 antag 1.2, D2 PAM-1 -22.0, D2 PAM-2 -26.4 and D2 ag-2 0.9.
`CC(C)COP(=O)(OCC(C)C)C(O)c1ccc(F)cc1` (configuration not stated) gave D2 ag-1 0.9, D2 antag -7.8, D2 PAM-1 1.3, D2 PAM-2 -7.0 and D2 ag-2 -2.8.
`CC(=O)Nc1ccc(SCCN2CC[C@@H](O)CCC2=O)cc1` gave D2 ag-1 -0.1, D2 antag -10.8, D2 PAM-1 19.3, D2 PAM-2 0.0 and D2 ag-2 -2.4.
For COc1cc(CC2COC(c3ccc(O)c(OC)c3)C2COC(C)=O)ccc1O (configuration not stated) the results were D2 ag-1 0.5, D2 antag 44.7*, D2 PAM-1 17.0, D2 PAM-2 -24.5 and D2 ag-2 -8.0.
`COc1ccc(C(C)=O)cc1CC(=O)NCCCn1ccnc1` gave D2 ag-1 0.5, D2 antag -1.5, D2 PAM-1 33.5*, D2 PAM-2 -2.4 and D2 ag-2 0.8.
For Cn1c(C(=O)Nc2cccc(Cl)c2)cc2c(=O)n(C)c3ccccc3c21 the results were D2 ag-1 -0.2 and D2 PAM-1 7.0.
Cc1c(C(=O)N2CCOCC2)oc2c1-c1nn(CC(=O)NCc3cccc(Cl)c3)cc1CC2 was read as D2 ag-1 -0.4 and D2 PAM-1 -4.4.
For CCc1ccc(NS(=O)(=O)c2cc(Br)cc3c2N(C(C)=O)CC3)cc1 the results were D2 ag-1 0.6.

Bioassay records (PubChem BioAssay)
